In PubChem BioAssay AID504374 (National Center for Advancing Translational Sciences (NCATS), 2011) one finds Potency data, which are given here for 73 compounds.

Several values for one entry are separate records, joined by “and”; a condition that tells them apart may be missing. Identical values can stand only once. The whole screen tested about 1,500 compounds, of which about 100 (6.7%) were called active. Entries that show only a call come without a potency. Inconclusive results (about 7%) are left out. This is one part of a sample in which actives are shown more often than they occur. Calls follow the shape of the dose curve; as a rule, active = well fitted inhibition curve with a large enough effect; inconclusive = small, poorly fitted or top-dose-only effect, or effect the other way; inactive = flat fitted curve, though single readings scatter.
Potency is read from the fitted curve at half-maximal effect.

Runt-related transcription factor 1 (Homo sapiens) + Core-binding factor subunit beta (Homo sapiens), sequence (Q01196 whole entry, looked up): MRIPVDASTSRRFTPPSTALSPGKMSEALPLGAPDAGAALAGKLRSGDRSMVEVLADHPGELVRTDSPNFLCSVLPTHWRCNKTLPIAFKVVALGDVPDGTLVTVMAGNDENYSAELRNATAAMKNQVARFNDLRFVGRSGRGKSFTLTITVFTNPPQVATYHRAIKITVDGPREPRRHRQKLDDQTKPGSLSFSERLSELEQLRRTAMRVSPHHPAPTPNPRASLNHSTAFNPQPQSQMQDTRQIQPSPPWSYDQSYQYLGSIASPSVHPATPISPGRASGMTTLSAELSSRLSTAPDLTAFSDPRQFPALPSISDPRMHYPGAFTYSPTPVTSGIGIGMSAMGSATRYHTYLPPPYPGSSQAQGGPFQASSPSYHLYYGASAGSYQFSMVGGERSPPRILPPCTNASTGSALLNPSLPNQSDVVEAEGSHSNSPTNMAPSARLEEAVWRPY
Runt-related transcription factor 1 (Homo sapiens) + Core-binding factor subunit beta (Homo sapiens), sequence (Q13951 whole entry, looked up): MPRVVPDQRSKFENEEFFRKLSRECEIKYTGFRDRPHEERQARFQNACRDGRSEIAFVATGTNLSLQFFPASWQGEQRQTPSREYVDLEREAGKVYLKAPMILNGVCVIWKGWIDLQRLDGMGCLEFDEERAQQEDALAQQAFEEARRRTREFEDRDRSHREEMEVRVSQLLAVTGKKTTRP

In the assay the target is Runt-related transcription factor 1 (Homo sapiens) + Core-binding factor subunit beta (Homo sapiens) (UniProt Q01196+Q13951). As to the kind of experiment: qHTS Assay for Compounds Blocking the Interaction Between CBF-beta and RUNX1 for the Treatment of Acute Myeloid Leukemia: Hit Validation. Also: nearly all actives have a fitted effect of over 60% in size. The note with it: AlphaScreen CBFb-His/RUNX1-biotin binding; series mostly up to 59.8 µM. An excerpt:
NIH Chemical Genomics Center [NCGC]
NIH Molecular Libraries Probe Production centers Network [MLPCN]
Assay Submitter (PI): Paul Liu
Core Binding Factor (CBF) abnormalities are associated with 20-25% of all acute myeloid leukemias (AML), of which 5-10% are further sub classified as acute myelomonocytic leukemia with eosinophilia, also known as M4Eo in the FAB classification scheme. This subtype of leukemia is usually associated with chromosome 16 inversion (p13:q22). Chromosome 16 inversion results in formation of the fusion oncogene CBFB-MYH11, which encodes the fusion protein CBF-beta-SMMHC.
It has been hypothesized that the interference of CBF-beta and RUNX1 binding could have therapeutic implications for patients with CBF mediated leukemias. We developed a CBF-beta and RUNX1 binding assay in AlphaScreenTM format and optimized it for high throughput screening to search for inhibitors. The goal of this project is to screen MLPCN's compound collection (MLSMR) for identifying the inhibitors of the interaction between CBF-beta and RUNX1 proteins as research probes. If these probes work well in the animal models, the ultimate goal of this project is to development a new drug treatment for this disease.
This assay can not be used to assess how apparent inhibitors interfere with protein binding, and whether inhibitors specifically bind to either protein. Disruption of this protein-protein interaction, through any mechanism, is the intended target activity.
The present data set was run to confirm the activity of hits from the primary screen.
NCGC Assay Protocol Summary:
Step, Parameter, Description
(1) Reagent, 3 uL CBFb-His/RUNX1-biotin mix incubated together for 20 minutes at room temperature (30 nM each)
(2) Compound or control, 23 nL compound stock solution
(3) Incubation, 15 minutes at Room temperature
(4) Reagent, 1 uL 50 ng each of beads (Nickel beads and streptavidin beads)
(5) Incubation, 90 minutes at Room temperature
(6) Detection, Excitation=365 nm Emission=440 nm, Envision reader in AlphaScreenTM mode
Keywords: MLSMR, MLPCN, NIH Roadmap, qHTS, NCGC, Core binding factor, CBF, CBF-beta, Acute myeloid leukemia
Background: Quantitative high-throughput screening tests each substance at several concentrations.
Regarding `CCn1nc(-c2ccccc2)nc2c(=O)n(C)c(=O)nc1-2`, the Potency is 1.12 µM (active). `CCCC(=O)c1ccc(CP(=O)(OCC)OCC)o1`: the Potency result is “inactive”.

On to `CN1CCN(c2nc(N)cc(=O)[nH]2)CC1`, for which the Potency result was “inactive”. The result for `C=CCn1c(O)c(C(C)=Nc2ccc3c(c2)CCC3)c(=O)[nH]c1=O` reads “inactive”.

Consider `CC(C)OP(=O)(Oc1ccc(C(O)C(Cl)(Cl)Cl)cc1)OC(C)C` (stereo not drawn), for which the Potency entry was “inactive”.

With `CCCCn1c(O)c(/C=C2/C=CC=N2)c(=O)[nH]c1=O`, the Potency entry was “inactive”. Regarding `O=C1/C(=C\c2cccnc2)N2CCC1CC2`, the Potency result was “inactive”. As for `C=CCn1c(O)c(C(C)=NCC2CCCO2)c(=O)[nH]c1=O` (stereo not drawn), the Potency entry was “inactive”.

As to `CN(N=O)c1ccc(O)c(O)c1`, the Potency was 1.26 µM (active). As for `CC(C)C[C@H]1C(=O)N2CCCC2[C@]2(O)O[C@](NC(=O)[C@@H]3C=C4c5cccc6[nH]cc(c56)CC4N(C)C3)(C(C)C)C(=O)N12` (stereo partly drawn), the Potency was 7.91 µM (active) and 7.05 µM (active). Take `Cn1c(O)c(/C=N/N2CCOCC2)c(=O)[nH]c1=S`: the Potency entry is “inactive”. For `CN1C(=O)C(=Cc2cccnc2)C(=O)N(C)C1=O`, the Potency entry is “inactive”. Under `O=C(OCC1O[C@@H](OC(=O)c2cc(O)c(O)c(O)c2)[C@@H](OC(=O)c2cc(O)c(O)c(O)c2)[C@@H](OC(=O)c2cc(O)c(O)c(O)c2)[C@@H]1OC(=O)c1cc(O)c(O)c(O)c1)c1cc(O)c(O)c(O)c1` (stereo partly drawn) stands 0.0631 µM (active); under `CNC(=O)O/N=C(\C)Cc1nnn(-c2cc(C)on2)n1`, “inactive”; under `Clc1ccccc1CN1CCN(c2cccc3[nH]ccc23)CC1`, “inactive”. The result for `Cn1c(O)c(C(=Nc2ccc(F)cc2)c2ccccc2)c(=O)n(C)c1=O` reads “inactive”; that for `O=c1[nH]c(=S)[nH]c(O)c1/C=N/N1CCOCC1`, “inactive”.

Consider `O=C(O)COc1ccccc1/C=C1\C(=O)NC(=O)N(CCC2=CCCCC2)C1=O`, for which the Potency entry was “inactive”. As to `COCc1cc(OC(=O)N(C)C)nc(-c2ccccc2)n1`, the Potency entry is “inactive”. Under `CCCCCCn1c(O)c(C=Nc2ccccc2N2CCOCC2)c(=O)[nH]c1=S` stands “inactive”; under `Cn1c(O)c(C(=Nc2ccc(F)cc2)c2ccccc2Cl)c(=O)n(C)c1=O`, “inactive”; under `COc1ccc(CN2C(=O)NC(=O)/C(=C/c3ccc(OC)c(OC)c3OC)C2=O)cc1`, “inactive”. For the compound `CC(=O)Nc1ccc([As](=O)(O)c2ccc([N+](=O)[O-])cc2)cc1`, the Potency result is “inactive”. On to `CCC1(C(=O)c2ccc(C)cc2)C2c3ccccc3OC(=O)C21C(=O)O` (stereo not drawn), for which the Potency result was “inactive”. The result for `O=c1[nH]c(=S)n(-c2ccc(F)cc2)c(O)c1/C=N/N1CCOCC1` reads “inactive”; that for `NC(Cc1cc(O)c(O)cc1O)C(=O)O` (stereo not drawn), 2.51 µM (active); that for `CCOP(=O)(Cc1cc(C(C)=O)c(C)o1)OCC`, “inactive”. `CC(C)(C)n1cc(C(=O)c2ccccc2)cc1-c1ccccc1`: the Potency result was “inactive”. With `O=C(O)CCCCC1SCC2NC(=O)NC21` (stereo not drawn), the Potency is 0.0562 µM (active). Regarding `CCC(=NCc1cccnc1)c1c(O)n(-c2ccccc2C)c(=O)[nH]c1=O`, the Potency entry is “inactive”. With `COc1cccc(C(=O)N2CCC3(CC2)OCCO3)c1`, the Potency result is “inactive”. In the case of `CC1CN=C(Nc2ccc(F)c(Cl)c2)S1` (stereo not drawn), the Potency result is “inactive”.

For `O=c1[nH]c(=S)[nH]c(O)c1N=Nc1cccc(S(=O)(=O)N2CCOCC2)c1`, the Potency entry is “inactive”. As for `Cc1onc(-c2c(Cl)cccc2Cl)c1C(=O)Nc1ccc2c(C(F)(F)F)cc(=O)oc2c1`, the Potency entry is “inactive”. Take `CNC(=O)Oc1ccc(N(C)C)cc1C(C)C`: the Potency result was “inactive”. Turning to `Cc1ccc(-n2c(O)c(C=N)c(=O)n(-c3ccc(C)cc3)c2=O)cc1`, the Potency entry was “inactive”. `CCCCc1ccc(C(=O)O)nc1`: the Potency is 6.31 µM (active). Under `CCCCNC(=O)Oc1c(Br)cc2sc(=O)oc2c1Br` stands 6.12 µM (active).

With `CC[n+]1c(-c2ccccc2)c2cc(N)ccc2c2ccc(N)cc21`, the Potency was 0.499 µM (active). As to `C[C@H]1CC[C@H]2NCCN[C@H]2C1`, the Potency result is “inactive”. The result for `CCC(=NCc1cc(OC)cc(OC)c1)c1c(O)n(C2CCCCC2)c(=O)[nH]c1=O` reads “inactive”. Turning to `CC(C)C(N)C(=O)OCCOCn1cnc2c(=O)[nH]c(N)nc21` (stereo not drawn), the Potency was 0.705 µM (active).

As to `O=c1c2ccccc2nc(Cc2cccc([N+](=O)[O-])c2)n1-c1ccc(O)cc1`, the Potency result was “inactive”.

For the compound `CC(=O)CC(c1ccccc1[N+](=O)[O-])c1c(O)c2ccccc2oc1=O` (stereo not drawn), the Potency entry was “inactive”. With `CCCCn1c(O)c(C(CC)=NCCCn2ccnc2)c(=O)[nH]c1=O`, the Potency entry is “inactive”.

Take `Cc1cccc(-n2c(O)c(/C=N/Nc3nc4c(c(=O)n(C)c(=O)n4C)n3C)c(=O)[nH]c2=S)c1`: the Potency was 0.891 µM (active). With `CN(N=O)c1cc(O)ccc1O`, the Potency result is “inactive”. `CCn1c(O)c(C=NCCN2CCOCC2)c(=O)[nH]c1=S`: the Potency entry was “inactive”. Turning to `CCC(=Nc1cccc(C(F)(F)F)c1)c1c(O)n(C)c(=O)n(C)c1=O`, the Potency result was “inactive”. Under `O=C1C=CC(=O)c2c(O)cccc21` stands 4.47 µM (active); under `CCOC(=O)[C@]1(C#N)[C@@H]2C=CC(C(N)=O)=CN2[C@@H](C(N)=O)[C@@H]1c1ccc(F)cc1`, “inactive”. On to `CCN1CCc2ccccc2C1`, for which the Potency entry is “inactive”. Consider `Cc1cccc(N2C(=O)NC(=O)/C(=C\c3ccc(N4CCOCC4)cc3)C2=O)c1`, for which the Potency result was “inactive”. The result for `CC(C)[C@H]1C(=O)N2CCC[C@H]2[C@]2(O)O[C@](NC(=O)[C@@H]3C=C4c5cccc6[nH]cc(c56)C[C@H]4N(C)C3)(C(C)C)C(=O)N12` reads 6.87 µM (active); that for `Cn1c(O)c(C=NCCN2CCN(C(=O)Nc3ccccc3)CC2)c(=O)n(C)c1=O`, “inactive”; that for `Cc1nc(SCc2c(Cl)cccc2Cl)nc(OC(=O)N(C)C)c1C`, “inactive”. Take `CCCCn1c(O)c(/C=N/N2CCOCC2)c(=O)[nH]c1=S`: the Potency entry was “inactive”. In the case of `COc1cc(CN=Cc2c(O)n(C(C)(C)C)c(=O)[nH]c2=O)cc(OC)c1`, the Potency entry was “inactive”. As for `N=Cc1c(O)n(-c2ccccc2)c(=O)n(-c2ccccc2)c1=O`, the Potency result is “inactive”.

Consider `Cc1cc(OC(=O)N(C)C)nc2c1c(C)nn2C`, for which the Potency entry was “inactive”.

As for `COCc1cc(OC(=O)N(C)C)nc(-c2ccc(C)c(Cl)c2)n1`, the Potency result was “inactive”.

Regarding `CCCCCCn1c(O)c(/C=N/N2CCCCCC2)c(=O)[nH]c1=O`, the Potency entry is “inactive”. The result for `CC(C)[C@@]1(NC(=O)[C@H]2CC3c4cccc5[nH]cc(c45)C[C@H]3N(C)C2)O[C@@]2(O)C3CCCN3C(=O)[C@@H](Cc3ccccc3)N2C1=O` (stereo partly drawn) reads 25 µM (active). Consider `COP(=O)(Cc1ccc(C#N)o1)OC`, for which the Potency entry was “inactive”.

Take `C/C=C/CC1(CC)C(=O)NC(=S)NC1=O`: the Potency entry was “inactive”. Consider `CCC(=NCc1ccco1)c1c(O)n(-c2ccccc2C)c(=O)[nH]c1=O`, for which the Potency entry is “inactive”. `CC[N+](C)(CC)CCC[n+]1c(-c2ccccc2)c2cc(N)ccc2c2ccc(N)cc21`: the Potency was 1.12 µM (active).

Regarding `CCCC(=O)c1cc(CP(=O)(OCC)OCC)oc1C`, the Potency entry is “inactive”. The result for `Cc1cc(OC(=O)N(C)C)nc(-c2ccc(C)c(Cl)c2)n1` reads “inactive”; that for `CCN1CCN(c2nc([N+](=O)[O-])nn2C)CC1`, “inactive”; that for `Cc1cc(C(=O)Nc2ccccc2)nn1C(C)(C)C`, “inactive”. In the case of `CCC(C)n1c(O)c(C=NCCc2ccccc2)c(=O)[nH]c1=S` (stereo not drawn), the Potency entry was “inactive”. As for `CCOC(=O)C(O)(c1ccc(NC(=O)c2ccc(Cl)c(Cl)c2)cc1)C(F)(F)F` (stereo not drawn), the Potency entry is “inactive”.
